Test results as given in PubChem BioAssay (NCATS).
Inconclusive results are not listed. A call without a number means that no potency is given here. The source made the active and inactive calls. The call rests on the fitted dose curve; in most records, active means well fitted cell-killing curve with a large enough effect; inconclusive means small, poorly fitted or top-dose-only effect; inactive means no such curve, though single readings can be large or run the other way.

Assay: qHTS of pediatric cancer cell lines to identify multiple opportunities for drug repurposing: Primary screen for OHS-50 cells (AID 1347103); further: nearly all actives have a fitted effect of over 40% in size
Conditions: OHS-50 osteosarcoma viability, CellTiter-Glo luminescence, 48 h; series mostly up to 57.3 µM
Outline: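 Cells (500-1,000/well) rested 5 h, then received compounds for 48 h; metabolically active cells were measured by CellTiter-Glo luminescence. Final concentrations spanned up to 46 µM (MIPE, 11-point) or 0.59 nM-46 µM (NPC, 8-point) in primary screens, 11-point in follow-ups.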

| Structure (SMILES) | Potency |
| --- | --- |
| Cn1c(=O)c2c(ncn2CC(=O)O)n(C)c1=O | inactive |
| O=[N+]([O-])c1nccn1CO[C@@H](CO)[C@H](O)CO | inactive |
| CC(=O)OCC(=O)Nc1cc(C#N)cc(NC(=O)COC(C)=O)c1Cl | inactive |
| CC1(C)O[C@@H]2C[C@H]3[C@@H]4C[C@H](F)C5=CC(=O)C=C[C@]5(C)[C@@]4(F)[C@@H](O)C[C@]3(C)[C@]2(C(=O)CO)O1 | inactive |
| CCCC(=O)Nc1ccc(O)c(C(C)=O)c1 | inactive |
| O=[N+]([O-])c1cncn1CCN1CCOCC1 | inactive |
| CCOc1ncc(F)c(=O)[nH]1 | inactive |
| CCc1cc(S(=O)(=O)O)c2cc(C(C)C)cccc1-2 | inactive |
| Cc1ccccc1N1CCN(CCc2nnc3n2CCCC3)CC1 | inactive |
| CN1C(=O)c2ccccc2C1=O | inactive |
| Nc1nnnn1-c1ccccc1 | inactive |
| CCOC(=O)c1ccc(NC(=O)CN2CCCCC2)cc1 | inactive |
| Brc1ccccc1-c1ccccc1 | inactive |
| CCNC(=O)NCCCOc1cccc(CN2CCCCC2)c1 | inactive |
| CO/N=C(/C(=O)N[C@@H]1C(=O)N2C(C(=O)OCOC(=O)C(C)(C)C)=C(C)CS[C@H]12)c1csc(N)n1 | inactive |
| Cc1c(N)cccc1C(F)(F)F | inactive |
| OC[C@]1(O)OC[C@@H](O)[C@H](O)[C@@H]1O | inactive |
| COC(=O)c1cc(Cl)ccc1OC | inactive |
| CCCc1ncc(C(=O)O)s1 | inactive |
| CCOc1ccc(NS(=O)(=O)c2ccc(N)cc2)nn1 | inactive |
| CCCc1c2oc(C(=O)O)cc(=O)c2cc2c(=O)cc(C(=O)O)n(CC)c12 | inactive |
